Measured values reported in PubChem BioAssay (Tox21).
Values joined by “and” are separate entries in the source; they are usually repeats but may differ in a detail not shown here. Equal values may be shown once. Values without a mark were called inactive. Inconclusive results are not listed. Where a call stands in place of a potency, no number is given. Active and inactive are the calls of the source. Unless noted, calls follow the shape of the dose curve; as a rule, active = well fitted curve in the direction sought with a large enough effect in the repeat runs; inconclusive = weak or mixed curves; inactive = no such curve, though single readings can be large; an effect the other way counts as inactive or inconclusive.

Experiments:
[1] = qHTS assay to identify small molecule agonists of the estrogen receptor alpha (ER-alpha) signaling pathway in the presence of an antagonist - cell viability counter screen (AID 1259386);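 also: cells exposed to compounds for 22 h at 37 °C before the viability read; nearly all actives have a fitted effect of over 30% in size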; also: potency is read from the fitted curve at half-maximal effect
Procedure, shortened: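 Steps: 5-day stripped-FBS culture; seed and incubate 24hr; add ICI-182,780 (10.0nM final); pin 15-point compound titration; incubate 22hr at 37C; add CellTiter-Fluor at 21hr; read fluorescence.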

[2] = biological target: Progesterone receptor (Homo sapiens) (UniProt P06401); test: qHTS assay to identify small molecule antagonists of the progesterone receptor (PR) signaling pathway (AID 1346795; active = well fitted inhibition curve with a large enough effect in the signal ratio in the repeat runs, not every such curve was filed as active; the % refers to the signal ratio; also: potency is read from the fitted curve at half-maximal effect)
Sequence of Progesterone receptor (Homo sapiens) (P06401 whole entry, looked up): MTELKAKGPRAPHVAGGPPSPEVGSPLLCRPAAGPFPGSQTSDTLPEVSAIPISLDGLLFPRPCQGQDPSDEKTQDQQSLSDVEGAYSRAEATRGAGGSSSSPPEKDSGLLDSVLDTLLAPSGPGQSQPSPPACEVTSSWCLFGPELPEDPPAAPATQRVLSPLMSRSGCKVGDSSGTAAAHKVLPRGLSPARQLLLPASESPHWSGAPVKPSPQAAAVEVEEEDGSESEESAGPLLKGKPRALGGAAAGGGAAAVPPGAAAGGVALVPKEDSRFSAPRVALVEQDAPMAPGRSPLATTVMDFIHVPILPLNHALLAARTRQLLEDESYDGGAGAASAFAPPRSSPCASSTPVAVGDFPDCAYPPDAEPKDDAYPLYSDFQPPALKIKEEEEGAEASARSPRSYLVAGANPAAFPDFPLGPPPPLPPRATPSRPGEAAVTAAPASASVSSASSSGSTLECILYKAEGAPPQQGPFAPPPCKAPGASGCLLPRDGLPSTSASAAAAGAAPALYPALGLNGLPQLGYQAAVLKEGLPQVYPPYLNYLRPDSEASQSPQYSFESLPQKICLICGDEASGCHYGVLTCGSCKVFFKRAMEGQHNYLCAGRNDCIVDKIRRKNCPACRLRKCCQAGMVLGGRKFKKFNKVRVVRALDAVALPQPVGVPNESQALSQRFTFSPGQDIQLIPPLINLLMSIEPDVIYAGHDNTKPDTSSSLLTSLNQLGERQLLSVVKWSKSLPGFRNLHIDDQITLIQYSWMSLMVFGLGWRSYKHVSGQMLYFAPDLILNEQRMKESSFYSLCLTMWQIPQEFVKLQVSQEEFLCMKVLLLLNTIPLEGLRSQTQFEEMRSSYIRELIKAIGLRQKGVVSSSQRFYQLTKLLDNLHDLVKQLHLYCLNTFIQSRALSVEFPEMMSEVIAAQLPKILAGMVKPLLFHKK
Procedure, shortened: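 Beta-lactamase reporter, HEK293T PR-UAS-bla line; 2% charcoal-stripped FBS; 6 hr pre-incubation, 37C/5% CO2. Compound + R5020 1 nM final, 16 hr. LiveBLAzer B/G FRET substrate, 2 hr RT; fluorescence intensity read.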

[3] = qHTS assay to identify small molecule antagonists of the progesterone receptor (PR) signaling pathway - cell viability counter screen (AID 1346798); also: nearly all actives have a fitted effect of over 50% in size; also: potency is read from the fitted curve at half-maximal effect
Procedure, shortened: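 Luminescence readout (CellTiter-Glo, 30 min, RT) of viability in PR-UAS-bla HEK293T cells exposed to compound and R5020 agonist for 16 hr at 37C, 5% CO2; run in the same wells as the beta-lactamase reporter read.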

[4] = qHTS assay to identify small molecule agonists of the TGF-beta/Smad signaling pathway - cell viability counter screen (AID 1346829); also: nearly all actives have a fitted effect of over 45% in size; also: potency is read from the fitted curve at half-maximal effect
Procedure, shortened: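 After overnight seating at 37 C and 5% CO2, reporter cells got compounds for 5 hr and FRET substrate for 2 hr; cell viability then came from CellTiter-Glo luminescence.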

[5] = qHTS assay to identify small molecule agonists of the TGF-beta/Smad signaling pathway (AID 1346859; active = well fitted activation curve with a large enough effect in the signal ratio in the repeat runs, not every such curve was filed as active; the % refers to the signal ratio; also: series mostly up to about 77 µM)
Procedure, shortened: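 Read-out: fluorescence at 460 and 530 nm (405 nm excitation) after a 2 hr room-temperature incubation with beta-lactamase FRET substrate. SBE-bla HEK 293T cells had been treated with test compounds for 5 hr at 37 C.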

[6] = biological target: Thyrotropin-releasing hormone receptor (Homo sapiens) (UniProt P34981); test: qHTS assay to identify small molecule antagonists of the thyrotropin-releasing hormone receptor (TRHR) signaling pathway (AID 1346877; active = well fitted inhibition curve with a large enough effect in the repeat runs, not every such curve was filed as active; also: series mostly up to about 51 µM)
Sequence of Thyrotropin-releasing hormone receptor (Homo sapiens) (P34981 whole entry, looked up): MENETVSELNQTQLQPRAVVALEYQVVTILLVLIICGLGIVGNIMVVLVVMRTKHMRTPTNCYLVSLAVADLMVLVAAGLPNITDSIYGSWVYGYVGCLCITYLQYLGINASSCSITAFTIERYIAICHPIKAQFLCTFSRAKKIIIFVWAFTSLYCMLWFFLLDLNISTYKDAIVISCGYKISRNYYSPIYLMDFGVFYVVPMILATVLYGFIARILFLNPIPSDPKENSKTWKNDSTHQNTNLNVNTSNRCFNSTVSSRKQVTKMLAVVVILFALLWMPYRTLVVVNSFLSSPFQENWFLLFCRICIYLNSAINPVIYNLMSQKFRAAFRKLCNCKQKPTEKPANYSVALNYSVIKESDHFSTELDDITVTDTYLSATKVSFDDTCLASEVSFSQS
Procedure, shortened: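 Human TRHR in HEK293 cells; inhibition of the intracellular calcium rise triggered by 1 nM TRH was followed by fluorescence over 3 min. Compounds were run at 15 concentrations, three replicates each.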

[7] = biological target: Thyrotropin-releasing hormone receptor (Homo sapiens) (UniProt P34981); test: qHTS assay to identify small molecule agonists of the thyrotropin-releasing hormone receptor (TRHR) signaling pathway (AID 1346891; calls by dose curve;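 also: HEK293 cells expressing TRHR with calcium dye readout; series mostly up to about 58 µM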)
Procedure, shortened: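 HEK293/TRHR cells, 1500 per well, 18 h 37 °C; Ca dye 2 h 37 °C; pin-tool compound addition (agonist mode); kinetic fluorescence 3 min, 1 s reads; 15 concentrations, triplicate.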

[8] = Caspase-3/7 induction in HepG2 cells by small molecules, qHTS assay (AID 1346978); also: nearly all actives have a fitted effect of over 15% in size; also: potency is read from the fitted curve at half-maximal effect
Procedure, shortened: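 Wild-type HepG2 cells, 2,000/well, settled 5 hr at 37 C and 5% CO2, then compound-treated for 17 hr; caspase-3/7 activity read by luminescent Caspase-Glo 3/7 after 30 min at room temperature.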

[9] = Caspase-3/7 induction in CHO-K1 cells by small molecules, qHTS assay (AID 1346980); also: nearly all actives have a fitted effect of over 15% in size; also: potency is read from the fitted curve at half-maximal effect
Procedure, shortened: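 Wild-type CHO-K1 cells exposed to compounds for 17hr at 37 C, 5% CO2. Caspase-3/7 activity then measured by Caspase-Glo 3/7 luminescence after 30min at room temperature.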

[10] = Caspase-3/7 induction in HepG2 cells by small molecules, qHTS cell viability counter screen (AID 1346981); also: nearly all actives have a fitted effect of over 30% in size; also: potency is read from the fitted curve at half-maximal effect
Procedure, shortened: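 The parent HepG2 line is plated at 2,000 cells per well and rested 5 hr before compound pinning from DMSO stocks. Following a 16-hr treatment at 37 C, a fluorogenic live-cell substrate (CellTiter-Fluor) reports viability after 1 hr.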

[11] = biological target: Nuclear receptor subfamily 1 group I member 2 (Homo sapiens) (UniProt O75469); test: Human pregnane X receptor (PXR) small molecule agonists, qHTS assay (AID 1346982); also: nearly all actives have a fitted effect of over 35% in size; also: potency is read from the fitted curve at half-maximal effect
Sequence of Nuclear receptor subfamily 1 group I member 2 (Homo sapiens) (O75469 whole entry, looked up): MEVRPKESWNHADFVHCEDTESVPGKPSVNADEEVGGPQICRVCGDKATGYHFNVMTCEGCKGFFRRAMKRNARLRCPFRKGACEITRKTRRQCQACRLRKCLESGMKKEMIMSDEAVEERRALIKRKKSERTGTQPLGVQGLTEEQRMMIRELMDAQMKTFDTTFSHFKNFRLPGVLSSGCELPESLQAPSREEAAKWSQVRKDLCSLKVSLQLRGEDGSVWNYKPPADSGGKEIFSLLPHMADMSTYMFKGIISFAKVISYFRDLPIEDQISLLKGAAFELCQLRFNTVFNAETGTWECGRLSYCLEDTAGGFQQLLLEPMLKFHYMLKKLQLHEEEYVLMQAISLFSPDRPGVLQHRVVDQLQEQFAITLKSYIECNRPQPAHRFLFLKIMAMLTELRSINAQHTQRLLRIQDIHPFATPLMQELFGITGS
Procedure, shortened: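 After plating in 5% charcoal-stripped FBS and a 5 hr rest, PXR-Luc HepG2 cells received compounds in DMSO. Following 24 hr at 37 C, ONE-Glo was added and light output read.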

[12] = biological target: Acetylcholinesterase (Homo sapiens) (UniProt P22303); test: Acetylcholinesterase (AChE) small molecule antagonists: colormetric cell-based qHTS assay (AID 1347395; calls by dose curve; also: nearly all actives have a fitted effect of over 30% in size)
Sequence of Acetylcholinesterase (Homo sapiens) (P22303 whole entry, looked up): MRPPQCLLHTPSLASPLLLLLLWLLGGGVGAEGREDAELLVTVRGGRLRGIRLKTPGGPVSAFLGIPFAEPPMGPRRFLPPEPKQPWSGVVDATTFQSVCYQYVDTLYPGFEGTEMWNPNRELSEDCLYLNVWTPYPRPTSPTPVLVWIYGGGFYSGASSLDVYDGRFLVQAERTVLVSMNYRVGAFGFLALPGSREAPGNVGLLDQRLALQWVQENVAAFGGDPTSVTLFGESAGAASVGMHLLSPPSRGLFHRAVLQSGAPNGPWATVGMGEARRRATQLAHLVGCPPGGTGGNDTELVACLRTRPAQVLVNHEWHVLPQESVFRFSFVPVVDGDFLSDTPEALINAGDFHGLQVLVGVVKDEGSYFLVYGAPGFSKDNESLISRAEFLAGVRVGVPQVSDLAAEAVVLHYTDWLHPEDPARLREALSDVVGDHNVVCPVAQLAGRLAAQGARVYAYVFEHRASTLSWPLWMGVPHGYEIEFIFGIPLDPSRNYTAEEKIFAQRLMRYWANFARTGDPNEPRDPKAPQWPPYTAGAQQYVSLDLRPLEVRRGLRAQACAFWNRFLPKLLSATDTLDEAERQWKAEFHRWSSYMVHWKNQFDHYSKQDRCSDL
Procedure, shortened: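 SH-SY5Y cells; cpd 30 min 37 C; + DTNB/acetylthiocholine, 90 min 37 C; colorimetric thiocholine read; qHTS.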

[13] = qHTS assay to identify small molecule antagonists of the TGF-beta/Smad signaling pathway - cell viability counter screen (AID 1346824); also: nearly all actives have a fitted effect of over 50% in size; also: potency is read from the fitted curve at half-maximal effect
Procedure, shortened: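 SBE-bla HEK 293T cells, incubated overnight, then compound plus 0.25 ng/mL TGF-beta1 (stock added) for 5 hr at 37 C. Viability was read in the same wells by CellTiter-Glo luminescence after 30 min at room temperature.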

[14] = Human pregnane X receptor (PXR) small molecule agonists, qHTS cell viability counter screen (AID 1346977); also: nearly all actives have a fitted effect of over 50% in size; also: potency is read from the fitted curve at half-maximal effect
Procedure, shortened: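 Fluorescence read-out (CellTiter-Fluor) of viability in PXR-Luc HepG2 cells, multiplexed with the luciferase agonist read. Compounds in DMSO added after 5hr plating; 24hr total exposure at 37C, 5% CO2.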

[15] = qHTS assay to identify small molecule agonists of the progesterone receptor (PR) signaling pathway - cell viability counter screen (AID 1346799; calls by dose curve; also: nearly all actives have a fitted effect of over 45% in size; also: potency is read from the fitted curve at half-maximal effect)
Procedure, shortened: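 HEK293T PR-UAS-bla, 3,000 cells/well, 2% charcoal-stripped FBS; 6 h settle, compound 16 h at 37C/5% CO2; LiveBLAzer 2 h RT, then CellTiter-Glo 30 min RT, luminescence read.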

[16] = Caspase-3/7 induction in CHO-K1 cells by small molecules, qHTS cell viability counter screen (AID 1346979); also: nearly all actives have a fitted effect of over 35% in size; also: potency is read from the fitted curve at half-maximal effect
Procedure, shortened: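 CHO-K1 wt, 1,500 cells/well; 5hr pre-incubation 37C/5% CO2; compound pin transfer (DMSO); 16hr exposure; CellTiter-Fluor added, 1hr, fluorescence read.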

Row | SMILES | Potency [1] | Potency [2] | Potency [3] | Potency [4] | outcome [5] | Potency [6] | Potency [7] | Potency [8] | Potency [9] | Potency [10] | Potency [11] | Potency [12] | Potency [13] | Potency [14] | Potency [15] | Potency [16] | activity, negative = inhibition [12]
1 | CCOc1cc(C(C)(C)C)ccc1C1COC(c2c(F)cccc2F)=N1 (centres undefined) | inactive | 23.4 µM (active) | 37.1 µM (active) | inactive | inactive | inactive | inactive | inactive | inactive | inactive | 37.1 µM (active) | inactive | – | – | – | – | –
2 | CC(Cc1ccc(C(C)(C)C)cc1)CN1C[C@@H](C)O[C@@H](C)C1 (some centres undefined) | inactive | inactive | – | inactive | inactive | – | – | inactive | inactive | inactive | 30.6 µM (active) | inactive | inactive | inactive | – | – | –
3 | [Cl][Sn]([c]1ccccc1)([c]1ccccc1)[c]1ccccc1 | 11.6 µM (active) | – | 1.3 µM (active) | 2.61 µM (active) | – | – | – | 1.46 µM (active) | 0.326 µM (active) | 5.8 µM (active) | – | – | 2.61 µM (active) | 1.03 µM (active) | 1.64 µM (active) | 0.326 µM (active) | 1.75% [at 23.6 µM]
4 | CCCCN(CCCC)C(=S)[S-].CCCCN(CCCC)C(=S)[S-].[Zn+2] | 24.3 µM (active) | 12.2 µM (active) | 43.2 µM (active) | inactive | inactive | – | – | inactive | inactive | – | – | inactive | inactive | – | – | 21.7 µM (active) | –
5 | Cc1cc(C(F)(C(F)(F)F)C(F)(F)F)ccc1NC(=O)c1cccc(I)c1C(=O)NC(C)(C)CS(C)(=O)=O | inactive | – | inactive | inactive | inactive | inactive | inactive | inactive | inactive | – | 13.8 µM (active) | inactive | inactive | inactive | inactive | inactive | –
6 | CC(=O)[O-].CC(=O)[O-].[Hg+2] | 21.7 µM (active) | – | 1.37 µM (active) | 24.5 µM (active) | – | – | – | inactive | inactive | 19.3 µM (active) | – | – | 13.8 µM (active) | 6.11 µM (active) | 3.44 µM (active) | 2.43 µM (active) | –
7 | C=CC(=O)OCCCCOC(=O)C=C | inactive | inactive | inactive | inactive | inactive | inactive | inactive | inactive | – | – | inactive | inactive | – | – | inactive | 24.3 µM (active) | –
8 | Oc1ccc(C(c2ccc(O)cc2)(C(F)(F)F)C(F)(F)F)cc1 | inactive | 13.6 µM (active) | – | inactive | inactive | – | inactive | inactive | inactive | – | 24.2 µM (active) and 27.3 µM (active) | inactive | inactive | – | – | 60.8 µM (active) and 68.6 µM (active) | –
9 | COC12CC[C@@]3(C[C@@H]1C(C)(O)C(C)(C)C)[C@H]1Cc4ccc(O)c5c4[C@@]3(CCN1CC1CC1)[C@H]2O5 (some centres undefined) | 60.7 µM (active) | – | 43 µM (active) | 38.6 µM (active) | inactive | – | – | 60.7 µM (active) | 48.2 µM (active) | 68.1 µM (active) | 3.04 µM (active) | inactive | 48.6 µM (active) | 54.1 µM (active) | 38.3 µM (active) | 43 µM (active) | –
